High-throughput results: PubChem, several laboratories
HSP90 refold inh: inhibitors of HSP90 luciferase refolding in rabbit reticulocyte lysate | AID 1789 | inhibition, % at 5.6 µM | 290,000 compounds, 0.91% hits | luciferase refolding luminescence, 3 h;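 active means inhibition above the screen-wide mean plus 3 SD, computed separately per campaign, cut at about 16% in these data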;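 further: inhibitors lower the luminescence because luciferase stays unfolded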
TWEAK Fn14 block: blocks TWEAK-Fn14 interaction in a reporter cell assay; AID 1159606; 360,000 compounds, 2% hits; inhibition, % at 10 µM; TWEAK-stimulated Fn14 reporter cells, luciferase luminescence, 8 h; in the data active means inhibition above about 50%
TRAIL sens C8: caspase-8 TRAIL sensitization | NB7+C8 cells + TRAIL, ATPlite viability luminescence | inhibition (viability loss, TRAIL sensitization), % at 10 µM | 360,000 compounds, 1% hits;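 active means compounds causing at least 50% loss of cell viability in the single-dose screen, relative to plate controls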
HIF-2a block: blocks HIF-2a reporter activity; 786-0 RCC cells HIF-2a reporter, luciferase luminescence, overnight; inhibition, % at 18.8 µM; 360,000 compounds, 0.72% hits; AID 624352;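 active means inhibition of the luminescence signal of 40% or more relative to plate controls, in a single-dose primary screen at 18.75 µM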
aSyn UTR inh: 5' untranslated region of α-synuclein, MLPCN primary screen. inhibition, % (tested at 7.5 µM). AID 1813. 300,000 compounds, 0.82% hits. alpha-synuclein 5'UTR reporter, inhibitor activity; in the data active means inhibition above about 60%;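 further: H4 neuroglioblastoma cells stably carrying SNCA 5'UTR luciferase fusion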
TROY signal inh: inhibitors of TROY-dependent NF-kB signaling | Q293 LMP1-TROYcd NF-kB luciferase reporter, 4 h | inhibition, % at 10 µM | 360,000 compounds, 0.98% hits;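 active means compounds whose plate-normalised and pattern-corrected inhibition of the luciferase reporter signal at the single screening dose is 50% or more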
Large screens that a line does not name were inactive. Most compounds without a hit are left out; they make up all but 3.9% or so of the library.

Cc1ccc(NC(=S)Nc2ccc(C(C)C)cc2)cc1S(=O)(=O)N1CCCCCC1	TWEAK Fn14 block 67
O=C1N[C@@H](Cc2c[nH]c3ccccc23)COC(=O)[C@H](Cc2ccc(F)cc2)C/C=C\C[C@H]1CC(=O)N(CCO)Cc1ccccc1	none (no result: HSP90 refold inh, aSyn UTR inh)
CCS/C(N)=N/N=C/c1cc(C)ccc1O	TRAIL sens C8 72
Cc1cccc(C)c1NC(=O)CN(C)C(=O)Cc1cccc(C(F)(F)F)c1	TWEAK Fn14 block 54.7
Cc1cccc(/C=N/Nc2nncc3ccccc23)c1	TRAIL sens C8 79
NC(=O)c1sc2nc(-c3ccco3)ccc2c1N	none
O=C(O)C1OC(C(=O)O)C(C(=O)O)C1C(=O)O (stereo not drawn)	none (no result: HSP90 refold inh, aSyn UTR inh)
Cc1ccc2nc(NC(=S)NC(=O)c3cccs3)sc2c1	TRAIL sens C8 79, TROY signal inh 54
CCOC(=O)N1CCN(c2cc(N3CCOCC3)c(F)cc2[N+](=O)[O-])CC1	TWEAK Fn14 block 51
O=C(O)C(Cc1ccccc1)N1C(=O)C=CC1=O (stereo not drawn)	none (no result: HSP90 refold inh, aSyn UTR inh)
O=C(c1ccc(S(=O)(=O)c2ccccc2Cl)c([N+](=O)[O-])c1)N1CCN(Cc2ccccc2)CC1	TWEAK Fn14 block 73.8
COc1cc(-c2nc(-c3ccccc3)c(-c3cccs3)[nH]2)cc(OC)c1OC	TWEAK Fn14 block 66.1
O=C(CN1C(=O)C(=O)N(C2CCCC2)C1=O)Nc1ccccc1OC(F)F	none (no result: HSP90 refold inh, aSyn UTR inh)
O=C(Nc1ccc2ncccc2c1)c1cccc(Br)c1	none
O=C(NC(=S)Nc1cc(-c2nc3ccccc3[nH]2)ccc1Cl)c1ccc2c(c1)OCO2	TWEAK Fn14 block 87.0, TROY signal inh 53.3
COC(=O)C[C@@H]1C[C@@H]2c3cc(NS(=O)(=O)c4ccc(F)cc4)ccc3O[C@@H]2[C@H](CO)O1	none (no result: HSP90 refold inh, aSyn UTR inh)
Cc1ccc(S(=O)(=O)c2c(N)n(CCCN(C)C)c3nc4ccccc4nc23)cc1	none
COc1c(CC=C(C)C)c(O)cc2oc(=O)c3c4ccc(O)cc4oc3c12	none (no result: HSP90 refold inh)
C/C(=N\Nc1nc2ccccc2s1)c1ccc(Br)s1	TWEAK Fn14 block 51
CCCCC[C@H](C)N1C[C@H](COCc2ccccc2)Oc2cc(N3CC[C@H](O)C3)ccc2S1(=O)=O	none (no result: HSP90 refold inh, aSyn UTR inh)
O=C(/C=C/c1ccc(O)cc1)c1ccc(O)cc1O	TWEAK Fn14 block 59
Cc1nn(C2CCS(=O)(=O)C2)c(Cl)c1/C=C/C(=O)OCC(=O)c1cc(C)n(-c2ccc(F)cc2)c1C (stereo not drawn)	TWEAK Fn14 block 59
COc1ccc([C@H]2CC(=O)C[C@@H](CCn3cccn3)O2)cc1	none (no result: HSP90 refold inh, aSyn UTR inh)
O=C(COC(=O)c1ccccc1Oc1ccccc1)NC1CC1	none
Cc1ccc(S(=O)(=O)c2c(C)cc(C)nc2Oc2cccc(C)c2C)cc1	TWEAK Fn14 block 72 (no result: aSyn UTR inh)
CCN1C/C(=C/c2ccc(N3CCOCC3)cc2)C(=O)/C(=C/c2ccc(N3CCOCC3)cc2)C1	HIF-2a block 93
Cc1cc(C(=O)N/N=C/c2cc(Br)cc(Br)c2OC(=O)c2ccccc2)n[nH]1	aSyn UTR inh 89.3 (no result: TWEAK Fn14 block, TRAIL sens C8, HIF-2a block, TROY signal inh)
Cc1ccc(-c2cnn(-c3ccccc3)c2N)cc1	TRAIL sens C8 79
Cc1cc(C(=O)N/N=C\c2cc(C(C)(C)C)ccc2O)n[nH]1	aSyn UTR inh 74.7
O=C(Nc1ccccc1C(=O)N1CCCCC1)c1cccc(S(=O)(=O)N2CCOCC2)c1	TWEAK Fn14 block 60 (no result: TROY signal inh)
CCCCCC[n+]1ccccc1/C=C/c1ccc(N(C)C)cc1	TWEAK Fn14 block 50, TROY signal inh 56 (no result: HSP90 refold inh, aSyn UTR inh)
CC1=CC2(C)C(C3C(C)=CC2(C)C(=O)C3(C)O)C(C)(O)C1=O (stereo not drawn)	none (no result: HSP90 refold inh, aSyn UTR inh)
O=C(c1ccccc1)C1C(=O)c2ccccc2C1=O	none (no result: aSyn UTR inh)
O=C(c1ccc(Br)c([N+](=O)[O-])c1)N1CCN(Cc2ccccc2)CC1	none
CC(O)(c1cccc(F)c1)c1nc(-c2cccc3cccnc23)cs1 (stereo not drawn)	none (no result: HSP90 refold inh, aSyn UTR inh)
CN(C(=O)c1ccco1)c1nc2c(s1)CCCC2	TRAIL sens C8 59
C/C(=N\Nc1nc(C(C)(C)C)cs1)c1ccccc1	none
COc1cc(CSc2nnnn2-c2ccc(C)cc2)cc(OC)c1OC	TROY signal inh 54
CC(=O)c1sc(NC(=O)c2cc(=O)c3ccccc3o2)nc1C	TRAIL sens C8 54
CC(=O)N1CCc2c(sc(NC(=O)c3ccc([N+](=O)[O-])o3)c2C#N)C1	none
N#Cc1ccccc1S(=O)(=O)NC(=O)[C@H]1O[C@@H](n2cnc3c(N)ncnc32)[C@H](O)[C@@H]1O	none (no result: HSP90 refold inh, aSyn UTR inh)
CCN(CC)Cc1cc(Oc2ccc(O)c(CN(CC)CC)c2)ccc1O	none (no result: HSP90 refold inh, aSyn UTR inh)
COCc1cc(C)nc(SCC(=O)Nc2ccccc2C)c1C#N	none
COc1ccc(S(=O)(=O)N2CCCCC2)cc1NC(=O)c1ccco1	none
CCCc1ccc(-c2cc(C(=O)N/N=C/c3ccc([N+](=O)[O-])o3)c3ccccc3n2)cc1	TRAIL sens C8 86
CCCCS/C(N)=N/N=C/c1cc(C)ccc1O	none
COc1cc(C(=O)C(=O)N2CCN(c3ccccc3)CC2)cc(OC)c1OC	none (no result: HSP90 refold inh, TWEAK Fn14 block, aSyn UTR inh, TROY signal inh)
COc1ccc2nc(NC(=S)NC(=O)c3ccco3)sc2c1	TRAIL sens C8 72, TROY signal inh 51
COc1ccccc1NS(=O)(=O)c1ccc2oc(SCc3ccc(F)cc3)nc2c1	none
C=CC[C@@H](CC(=O)NCCO)C(=O)NC[C@H](OC(=O)[C@@H](CC=C)Cc1ccc(F)cc1)c1ccccc1	none (no result: HSP90 refold inh, aSyn UTR inh)
COc1cccc2c1C(=O)c1c(O)c3c(c(O)c1C2=O)CC(O)(C(C)=O)CC3OC1CC(N(C)C)C(O)C(C)O1 (stereo not drawn)	TWEAK Fn14 block 98, TROY signal inh 61 (no result: HSP90 refold inh, aSyn UTR inh)
O=C(Nc1ccc(/C=C/c2nc3ccccc3o2)cc1)c1c(F)cccc1F	TROY signal inh 59
Nc1sc(Cc2ccccc2)cc1C(=O)NC1CCCCC1	none (no result: HSP90 refold inh, TWEAK Fn14 block, aSyn UTR inh, TROY signal inh)
O=C(COc1cc(F)ccc1[N+](=O)[O-])Nc1cc(S(=O)(=O)N2CCCC2)ccc1Cl	TRAIL sens C8 52 (no result: HSP90 refold inh, aSyn UTR inh)
CC(=O)Nc1nc2ccccc2n1CCOc1ccccc1	TRAIL sens C8 52
CCOC(=O)[C@]12CCCC=C1N(Cc1ccc3c(c1)OCO3)C(=O)[C@H](CC(=O)NCc1cccc(C(F)(F)F)c1)C2	none (no result: HSP90 refold inh, aSyn UTR inh)
Cc1cc2ncn(/N=C/c3ccc([N+](=O)[O-])s3)c2cc1C	none
Cc1cc(/C=N/NC(=O)c2cccc(N(C)C)c2)c(C)n1-c1cc(C(=O)O)cc(C(=O)O)c1	none
